Several values for one entry are separate records, joined by “and”; a condition that tells them apart may be missing. Equal entries are not always repeated. This is part of a sample that, as a whole, favours compounds with a hit. Of some 83,000 tested, about 20% had one in any assay.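 48-hour exposure, single concentration, 96-well plates; percent growth endpoint where 0 means no net growth. Active: below 10.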 Activity calls are given as the source filed them.
Tests used:
Test in all cases: NCI-60 one-dose screen, 48 h (100 = growth as untreated, 0 = no growth, -100 = all killed)
NCI-H23 lung = test system: NCI-H23 lung
NCI-H226 lung = settings: 10 µM
NCI-H322M lung = test system: NCI-H322M lung
HOP-62 NSCLC = test system: HOP-62 NSCLC
NCI-H522 lung = test system: NCI-H522 lung
A549/ATCC NSCLC = test system: A549/ATCC NSCLC
786-0 renal = test system: 786-0 renal
DU-145 prostate = test system: DU-145 prostate
K-562 leukemia = test system: K-562 leukemia
MALME-3M melanoma = test system: MALME-3M melanoma
MDA-MB-231 breast = test system: MDA-MB-231 breast
SF-268 CNS = test system: SF-268 CNS
SF-295 CNS = test system: SF-295 CNS
SF-539 CNS = test system: SF-539 CNS
UACC-257 melanoma = test system: UACC-257 melanoma
M14 melanoma = settings: 10 µM unless noted
HCT-15 colon = test system: HCT-15 colon
RXF 393 renal = test system: RXF 393 renal
NCI-H460 lung = settings: 10 µM
COLO 205 colon = settings: 10 µM

Measured: growth

C=C1N(C)c2ccc(Cl)cc2C1(C)C
inactive: NCI-H23 lung; 10 µM 52% | NCI-H226 lung 67.6% | NCI-H322M lung; 10 µM 84.2% | HOP-62 NSCLC; 10 µM 63.6% | NCI-H522 lung; 10 µM 23.7% | A549/ATCC NSCLC; 10 µM 44.4% | 786-0 renal; 10 µM 75.8% | DU-145 prostate; 10 µM 48.9% | K-562 leukemia; 10 µM 13.2% | MALME-3M melanoma; 10 µM 66% | MDA-MB-231 breast; 10 µM 82.7% | SF-268 CNS; 10 µM 77.4% | SF-295 CNS; 10 µM 67.1% | SF-539 CNS; 10 µM 109% | UACC-257 melanoma; 10 µM 60.4% | M14 melanoma 72.2% | HCT-15 colon; 10 µM 106%

N#CC(=C1C=CC(=NO)C=C1)c1ccccc1
inactive: NCI-H23 lung; 10 µM 35.3% | NCI-H226 lung 44.5% | NCI-H322M lung; 10 µM 66.3% | NCI-H522 lung; 10 µM 39% | A549/ATCC NSCLC; 10 µM 34% | K-562 leukemia; 10 µM 11.9% | MALME-3M melanoma; 10 µM 59.1% | SF-295 CNS; 10 µM 19.6% | UACC-257 melanoma; 10 µM 65.6%
active: HOP-62 NSCLC; 10 µM 6.93% | 786-0 renal; 10 µM 6.67% | DU-145 prostate; 10 µM -66.7% | MDA-MB-231 breast; 10 µM -4.14% | SF-268 CNS; 10 µM -24% | SF-539 CNS; 10 µM -58.7% | M14 melanoma -36.5% | HCT-15 colon; 10 µM 9.7%

CC[C@@]1(OC(=O)CN(C)C)C(=O)OCc2c1cc1n(c2=O)Cc2cc3c(N)cccc3nc2-1
active: NCI-H23 lung; 10 µM -26.7% | NCI-H322M lung; 10 µM -18.6% | HOP-62 NSCLC; 10 µM -5.79% | NCI-H522 lung; 10 µM -26% | A549/ATCC NSCLC; 10 µM 4.76% | 786-0 renal; 10 µM 0.893% | DU-145 prostate; 10 µM 4.87% | K-562 leukemia; 10 µM 9.06% | MALME-3M melanoma; 10 µM -23.9% | RXF 393 renal; 10 µM -23.4% | SF-268 CNS; 10 µM 8.15% | SF-295 CNS; 10 µM -7.04% | SF-539 CNS; 10 µM -30.9% | UACC-257 melanoma; 10 µM -35.4% | M14 melanoma -40.1% | HCT-15 colon; 10 µM 6.43%
inactive: MDA-MB-231 breast; 10 µM 27.7%

Cc1c(-c2ccccc2)[nH]c2ccccc12
inactive: NCI-H23 lung; 10 µM 103% | NCI-H322M lung; 10 µM 108% | HOP-62 NSCLC; 10 µM 104% | NCI-H460 lung 104% | NCI-H522 lung; 10 µM 86.1% | A549/ATCC NSCLC; 10 µM 102% | DU-145 prostate; 10 µM 107% | K-562 leukemia; 10 µM 110% | MALME-3M melanoma; 10 µM 106% | MDA-MB-231 breast; 10 µM 95.1% | RXF 393 renal; 10 µM 109% | SF-268 CNS; 10 µM 104% | SF-295 CNS; 10 µM 106% | SF-539 CNS; 10 µM 99.3% | UACC-257 melanoma; 10 µM 112% | M14 melanoma 143% | HCT-15 colon; 10 µM 106%

O=C1C(Cl)=C(Cl)C(Cl)(Cl)C(Cl)C1(Cl)Cl (centres undefined)
inactive: NCI-H23 lung; 10 µM 106% | NCI-H322M lung; 10 µM 103% | HOP-62 NSCLC; 10 µM 98.5% | NCI-H522 lung; 10 µM 89.3% | A549/ATCC NSCLC; 10 µM 105% | 786-0 renal; 10 µM 102% | DU-145 prostate; 10 µM 114% | K-562 leukemia; 10 µM 102% | MALME-3M melanoma; 10 µM 99.9% | MDA-MB-231 breast; 10 µM 96.2% | RXF 393 renal; 10 µM 116% | SF-268 CNS; 10 µM 108% | SF-295 CNS; 10 µM 94.5% | SF-539 CNS; 10 µM 96.2% | UACC-257 melanoma; 10 µM 110% | M14 melanoma 103% | HCT-15 colon; 10 µM 91.3%

COc1ccc(C(C#N)=C2C=CC(=NO)C=C2)cc1
active: NCI-H522 lung; 10 µM -24.7%
inactive: NCI-H23 lung; 10 µM 94.9% | NCI-H322M lung; 10 µM 94.3% | HOP-62 NSCLC; 10 µM 47.7% | A549/ATCC NSCLC; 10 µM 88.9% | 786-0 renal; 10 µM 34.9% | DU-145 prostate; 10 µM 72.4% | K-562 leukemia; 10 µM 46.6% | MALME-3M melanoma; 10 µM 103% | MDA-MB-231 breast; 10 µM 96.3% | RXF 393 renal; 10 µM 113% | SF-268 CNS; 10 µM 80.9% | SF-295 CNS; 10 µM 106% | SF-539 CNS; 10 µM 79% | UACC-257 melanoma; 10 µM 58.1% | M14 melanoma 79.1% | HCT-15 colon; 10 µM 91.5%

CCC(C)(c1ccc(O)c(C)c1)c1ccc(O)c(C)c1
inactive: NCI-H23 lung; 10 µM 91.9% | NCI-H322M lung; 10 µM 318% | HOP-62 NSCLC; 10 µM 84.5% | NCI-H460 lung 97.3% | NCI-H522 lung; 10 µM 75.9% | A549/ATCC NSCLC; 10 µM 83.4% | 786-0 renal; 10 µM 63.5% | DU-145 prostate; 10 µM 110% | K-562 leukemia; 10 µM 106% | MALME-3M melanoma; 10 µM 219% | MDA-MB-231 breast; 10 µM 85% | RXF 393 renal; 10 µM 87.4% | SF-268 CNS; 10 µM 89.7% | SF-295 CNS; 10 µM 87.8% | SF-539 CNS; 10 µM 93.7% | UACC-257 melanoma; 10 µM 107% | M14 melanoma 91.6% | HCT-15 colon; 10 µM 99.1%

O=S(=O)(c1cc(Cl)ccc1O)c1cc(Cl)ccc1O
inactive: NCI-H23 lung; 10 µM 84.6% | NCI-H322M lung; 10 µM 106% | HOP-62 NSCLC; 10 µM 83.7% | NCI-H522 lung; 10 µM 63.9% | A549/ATCC NSCLC; 10 µM 81.3% | 786-0 renal; 10 µM 86.7% | DU-145 prostate; 10 µM 100% | K-562 leukemia; 10 µM 62.1% | MALME-3M melanoma; 10 µM 95.7% | MDA-MB-231 breast; 10 µM 95.4% | RXF 393 renal; 10 µM 102% | SF-268 CNS; 10 µM 88.2% | SF-295 CNS; 10 µM 85.2% | SF-539 CNS; 10 µM 86.6% | UACC-257 melanoma; 10 µM 35.1% | M14 melanoma 75.8% | HCT-15 colon; 10 µM 94.2%

Nc1nc(N)c2cc(Sc3ccc4ccccc4c3)ccc2n1
inactive: NCI-H23 lung; 10 µM 43.1% | NCI-H322M lung; 10 µM 48% | HOP-62 NSCLC; 10 µM 65% | NCI-H460 lung 16.1% | NCI-H522 lung; 10 µM 31.4% | A549/ATCC NSCLC; 10 µM 15.2% | 786-0 renal; 10 µM 23% | DU-145 prostate; 10 µM 30.5% | MALME-3M melanoma; 10 µM 53% | MDA-MB-231 breast; 10 µM 40.2% | RXF 393 renal; 10 µM 52.7% | SF-268 CNS; 10 µM 42.1% | SF-539 CNS; 10 µM 33.2% | UACC-257 melanoma; 10 µM 32.9% | M14 melanoma 16.4% | HCT-15 colon; 10 µM 22.6%
active: COLO 205 colon -71.6% | K-562 leukemia; 10 µM -3.38%

S=P(N1CC1)(N1CC1)N1CC1
active: DU-145 prostate; 100 µM -0.811% | SF-539 CNS; 100 µM -8.76%
inactive: NCI-H23 lung; 10 µM 100% and 73.4% | NCI-H23 lung; 100 µM 33% | NCI-H322M lung; 10 µM 102% and 98.2% | NCI-H322M lung; 100 µM 89.4% | HOP-62 NSCLC; 10 µM 109% and 36.8% | HOP-62 NSCLC; 100 µM 47.9% | NCI-H522 lung; 10 µM 104% and 82.9% | NCI-H522 lung; 100 µM 59.5% | A549/ATCC NSCLC; 10 µM 103% and 69.9% | A549/ATCC NSCLC; 100 µM 52.2% | 786-0 renal; 10 µM 100% and 83.6% | 786-0 renal; 100 µM 21.6% | DU-145 prostate; 10 µM 121% and 71.9% | K-562 leukemia; 10 µM 109% and 53.2% | K-562 leukemia; 100 µM 43.4% | MALME-3M melanoma; 10 µM 98.1% and 97.8% | MALME-3M melanoma; 100 µM 82% | MDA-MB-231 breast; 10 µM 100% and 103% | MDA-MB-231 breast; 100 µM 101% | RXF 393 renal; 10 µM 120% and 86% | RXF 393 renal; 100 µM 14.4% | SF-268 CNS; 10 µM 124% and 83.6% | SF-268 CNS; 100 µM 36.5% | SF-295 CNS; 10 µM 104% and 81.7% | SF-295 CNS; 100 µM 14.3% | SF-539 CNS; 10 µM 113% and 94.6% | UACC-257 melanoma; 10 µM 107% and 87.7% | UACC-257 melanoma; 100 µM 37.2% | M14 melanoma 96.2% and 60.4% | HCT-15 colon; 10 µM 106% and 84.9% | HCT-15 colon; 100 µM 57.5%

O=Nc1ccc(Nc2ccccc2)cc1
inactive: NCI-H23 lung; 10 µM 89% | NCI-H322M lung; 10 µM 98.5% | HOP-62 NSCLC; 10 µM 111% | NCI-H460 lung 97.8% | NCI-H522 lung; 10 µM 66.8% | 786-0 renal; 10 µM 80% | DU-145 prostate; 10 µM 94.9% | K-562 leukemia; 10 µM 13.4% | MALME-3M melanoma; 10 µM 104% | MDA-MB-231 breast; 10 µM 62.5% | RXF 393 renal; 10 µM 86.5% | SF-268 CNS; 10 µM 86% | SF-295 CNS; 10 µM 101% | SF-539 CNS; 10 µM 67.7% | M14 melanoma 89.7% | HCT-15 colon; 10 µM 81.2%

Reference: PubChem BioAssay (NCI)
